Seven compounds from PubChem BioAssay (NCATS) can be followed below.

Structures are written as SMILES. Records with an inconclusive call do not appear. Unmarked numbers belong to inactive results. Calls of active or inactive are those of the source. Calls follow the shape of the dose curve; as a rule, active = well fitted inhibition curve with a large enough effect; inconclusive = small, poorly fitted or top-dose-only effect; inactive = flat fitted curve, though single readings scatter.
Potency is read from the fitted curve at half-maximal effect.

For this test, the system named is W2. As to the kind of experiment: qHTS profiling for inhibitors of Plasmodium falciparum proliferation (AID 504749). Also: nearly all actives have a fitted effect of over 60% in size.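 As to activity, negative = inhibition: 0% = DMSO vehicle and full inhibition = artemisinin control.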 Conditions: P. falciparum in erythrocytes, SYBR Green DNA, 72 h; series mostly up to 12.8 µM; activity, negative = inhibition: at the top concentration. An outline of the steps: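 P. falciparum-infected erythrocytes (0.3% parasitemia, 2.5% hematocrit final) were exposed to compounds for 72 h at 37 C in 5% CO2, then lysed with SYBR Green buffer overnight at room temperature; parasite DNA fluorescence was normalized to artemisinin and DMSO controls.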
`COc1cc(N[C@@H](C)CCCN)c2ncccc2c1`: the Potency is 2030 nM (active).
For `C=Cc1c(C)c2cc3nc(cc4[nH]c(cc5nc(cc1[nH]2)C(C)=C5CCC(=O)O)c(CCC(=O)OC)c4C)[C@@]1(C)C3=CC=C(C(=O)OC)[C@H]1C(=O)OC` (tested in a mixture with another compound), the Potency was 1690 nM (active).
As for `CO[C@]1(NC(=O)[C@H](C(=O)O)c2ccc(O)cc2)C(=O)N2C(C(=O)O)=C(CSc3nnnn3C)CO[C@H]21`, the “activity, negative = inhibition” value was 9.75%.
In the case of `CCC(=O)[C@@]1(C)[C@H](C)C[C@@H]2[C@@H]3CCC4=CC(=O)C=C[C@@]4(C)[C@H]3[C@H](O)C[C@]21C`, the Potency was 5100 nM (active).
For `COC(=O)[C@@H]1[C@@H]2C[C@H]3c4[nH]c5cc(OC)ccc5c4CCN3C[C@@H]2C[C@H](OC(=O)/C=C\c2cc(OC)c(OC)c(OC)c2)[C@H]1OC`, the Potency is 1810 nM (active).
As for `CC=C(/C(=C/C)c1ccc(O)cc1)c1ccc(O)cc1`, the “activity, negative = inhibition” value was 0.413%.
Regarding `CC1(C)S[C@@H]2[C@H](NC(=O)[C@@H](N)c3ccccc3)C(=O)N2[C@H]1C(=O)O[C@H]1OC(=O)c2ccccc21`, the “activity, negative = inhibition” value is -1.11%.
